In the supplement of paper PMC10849652:
Targets with a hit are over-represented here; the source holds about 8,800 in all. About 0.5% of all pairs of compound and target were hits. A number with no mark means an inactive call.

Experiments:
Assay in all cases: log2 fold change, soluble protein after heating vs DMSO (PISA); higher = thermal stabilisation; K562 lysate, 10 uM; active = over 0.2 and 3.5 SD of the protein, either way, in both replicates (recomputed)
[1] = compound: CN1CC[C@H](c2c(O)cc(O)c3c(=O)cc(-c4ccccc4Cl)oc23)[C@H](O)C1 [alvocidib]
Summary of the method: (§1)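 K562 pellets were dounce-homogenised in PBS pH 7.4 with 1 mM MgCl2, and the crude extract at 1 mg/mL protein was treated with 10 μM compound for 30 min. Aliquots were heated for 3 min across 48°C-58°C, pooled, and brought to 0.5% NP-40 at 4°C; soluble protein was the supernatant after 21,000xg for 90 min. Soluble protein was quantified by TMTpro 16plex LC-MS/MS with channel sums equalised, and reported as log2 fold change in thermal stability against DMSO controls, with values from duplicates.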

[2] = compound: CN1CCc2c(c3ccccc3n2Cc2ccc(C(=O)NO)cc2)C1 [Tubastatin A]
Summary of the method: as §1

[3] = compound: CNC(=O)C1=CC=CC=C1NC2=NC(=NC=C2Cl)NC3=C(C=C(C=C3)N4CCOCC4)OC
Summary of the method: as §1

[4] = compound: CNC(=O)c1ccc(Nc2ncc(C(F)(F)F)c(NCc3nccnc3N(C)S(C)(=O)=O)n2)cc1 [defactinib]
Summary of the method: as §1

[5] = compound: CNc1nc(-c2ccc3c(N)n[nH]c3c2)cc(N2C[C@@H](C(=O)NC3CCCCC3)CC[C@H]2C)n1
Summary of the method: as §1

[6] = compound: COC(=O)N[C@@H](C)CNc1nccc(-c2cn(C(C)C)nc2-c2cc(Cl)cc(NS(C)(=O)=O)c2F)n1 [encorafenib]
Summary of the method: as §1

[7] = compound: COC(=O)[C@H](CCSC)NC(=O)C1=C(C=C(C=C1)NC[C@H](CS)N)C2=CC=CC=C2
Summary of the method: as §1

[8] = compound: COc1cc(Nc2ncc3c(n2)-c2ccc(Cl)cc2C(c2c(F)cccc2OC)=NC3)ccc1C(=O)O [alisertib]
Summary of the method: as §1

[9] = compound: COc1cc2nc(-c3cc(F)ccc3O)nc(N[C@@H]3CNC[C@H]3C(C)(C)O)c2cc1OC
Summary of the method: as §1

[10] = compound: COc1cc2ncnc(Nc3ccc(F)c(Cl)c3)c2cc1OCCCN1CCOCC1 [gefitinib]
Summary of the method: as §1

[11] = compound: CS(=O)(=O)CCNCc1ccc(-c2ccc3ncnc(Nc4ccc(OCc5cccc(F)c5)c(Cl)c4)c3c2)o1 [lapatinib]
Summary of the method: as §1

[12] = compound: CS(=O)(=O)N1CCN(Cc2cc3nc(-c4cccc5[nH]ncc45)nc(N4CCOCC4)c3s2)CC1 [pictilisib]
Summary of the method: as §1

[13] = compound: C[C@@H](Oc1cc(-c2cnn(C3CCNCC3)c2)cnc1N)c1c(Cl)ccc(F)c1Cl [crizotinib]
Summary of the method: as §1

[14] = compound: C[C@H](C1=CC=C(C=C1)C(=O)NC2=C3C=CNC3=NC=C2)N
Summary of the method: as §1

[15] = compound: C[C@H](Nc1ncnc2nc[nH]c12)c1cc2cccc(Cl)c2c(=O)n1-c1ccccc1 [duvelisib]
Summary of the method: as §1

[16] = compound: Cc1cc(Nc2cc(CN3CCOCC3)c3nc(C)c(Cc4ccc(Cl)cc4F)n3n2)n[nH]1 [gandotinib]
Summary of the method: as §1

[17] = compound: Cc1cc(Nc2cc(N3CCN(C)CC3)nc(Sc3ccc(NC(=O)C4CC4)cc3)n2)n[nH]1 [tozasertib]
Summary of the method: as §1

[18] = compound: Cc1ccc(-n2nc(C(C)(C)C)cc2NC(=O)Nc2ccc(OCCN3CCOCC3)c3ccccc23)cc1 [doramapimod]
Summary of the method: as §1

[19] = compound: Cc1ccc(NC(=O)c2ccc(CN3CC[C@H](N(C)C)C3)c(C(F)(F)F)c2)cc1Nc1nccc(-c2cncnc2)n1 [bafetinib]
Summary of the method: as §1

[20] = compound: Cc1cccc(CC(=O)N2CCc3c2ccc(-c2cn(C)c4ncnc(N)c24)c3F)n1
Summary of the method: as §1

UniProt P53396, sequence (P53396 whole entry, looked up): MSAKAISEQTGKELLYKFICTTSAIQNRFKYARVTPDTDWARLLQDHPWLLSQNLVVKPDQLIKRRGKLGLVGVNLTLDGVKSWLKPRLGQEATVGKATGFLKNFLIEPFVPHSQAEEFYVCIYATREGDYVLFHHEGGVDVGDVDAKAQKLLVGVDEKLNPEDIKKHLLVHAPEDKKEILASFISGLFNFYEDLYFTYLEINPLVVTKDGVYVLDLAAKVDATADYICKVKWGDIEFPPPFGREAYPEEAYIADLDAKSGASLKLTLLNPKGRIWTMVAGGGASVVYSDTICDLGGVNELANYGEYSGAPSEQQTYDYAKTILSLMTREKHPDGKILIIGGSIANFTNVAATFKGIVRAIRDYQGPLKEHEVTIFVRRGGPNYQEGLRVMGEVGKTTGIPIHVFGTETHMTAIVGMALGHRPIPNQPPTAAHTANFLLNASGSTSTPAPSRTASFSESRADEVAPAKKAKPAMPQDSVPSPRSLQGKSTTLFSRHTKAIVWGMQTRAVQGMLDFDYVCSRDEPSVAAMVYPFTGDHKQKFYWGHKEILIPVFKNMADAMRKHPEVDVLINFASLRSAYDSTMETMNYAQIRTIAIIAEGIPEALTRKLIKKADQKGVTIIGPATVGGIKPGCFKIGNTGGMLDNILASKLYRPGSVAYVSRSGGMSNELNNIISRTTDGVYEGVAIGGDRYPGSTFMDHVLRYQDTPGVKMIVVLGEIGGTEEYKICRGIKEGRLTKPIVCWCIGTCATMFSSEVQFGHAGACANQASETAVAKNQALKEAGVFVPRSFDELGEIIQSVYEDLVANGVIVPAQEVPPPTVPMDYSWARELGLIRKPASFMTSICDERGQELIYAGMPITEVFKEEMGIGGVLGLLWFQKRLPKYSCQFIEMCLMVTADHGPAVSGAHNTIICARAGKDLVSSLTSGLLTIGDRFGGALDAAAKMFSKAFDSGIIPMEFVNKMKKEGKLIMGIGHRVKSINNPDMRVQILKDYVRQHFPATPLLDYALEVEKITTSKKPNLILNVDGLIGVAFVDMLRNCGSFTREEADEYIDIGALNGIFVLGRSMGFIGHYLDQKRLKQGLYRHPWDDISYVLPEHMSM
UniProt O15440, sequence (O15440 whole entry, looked up): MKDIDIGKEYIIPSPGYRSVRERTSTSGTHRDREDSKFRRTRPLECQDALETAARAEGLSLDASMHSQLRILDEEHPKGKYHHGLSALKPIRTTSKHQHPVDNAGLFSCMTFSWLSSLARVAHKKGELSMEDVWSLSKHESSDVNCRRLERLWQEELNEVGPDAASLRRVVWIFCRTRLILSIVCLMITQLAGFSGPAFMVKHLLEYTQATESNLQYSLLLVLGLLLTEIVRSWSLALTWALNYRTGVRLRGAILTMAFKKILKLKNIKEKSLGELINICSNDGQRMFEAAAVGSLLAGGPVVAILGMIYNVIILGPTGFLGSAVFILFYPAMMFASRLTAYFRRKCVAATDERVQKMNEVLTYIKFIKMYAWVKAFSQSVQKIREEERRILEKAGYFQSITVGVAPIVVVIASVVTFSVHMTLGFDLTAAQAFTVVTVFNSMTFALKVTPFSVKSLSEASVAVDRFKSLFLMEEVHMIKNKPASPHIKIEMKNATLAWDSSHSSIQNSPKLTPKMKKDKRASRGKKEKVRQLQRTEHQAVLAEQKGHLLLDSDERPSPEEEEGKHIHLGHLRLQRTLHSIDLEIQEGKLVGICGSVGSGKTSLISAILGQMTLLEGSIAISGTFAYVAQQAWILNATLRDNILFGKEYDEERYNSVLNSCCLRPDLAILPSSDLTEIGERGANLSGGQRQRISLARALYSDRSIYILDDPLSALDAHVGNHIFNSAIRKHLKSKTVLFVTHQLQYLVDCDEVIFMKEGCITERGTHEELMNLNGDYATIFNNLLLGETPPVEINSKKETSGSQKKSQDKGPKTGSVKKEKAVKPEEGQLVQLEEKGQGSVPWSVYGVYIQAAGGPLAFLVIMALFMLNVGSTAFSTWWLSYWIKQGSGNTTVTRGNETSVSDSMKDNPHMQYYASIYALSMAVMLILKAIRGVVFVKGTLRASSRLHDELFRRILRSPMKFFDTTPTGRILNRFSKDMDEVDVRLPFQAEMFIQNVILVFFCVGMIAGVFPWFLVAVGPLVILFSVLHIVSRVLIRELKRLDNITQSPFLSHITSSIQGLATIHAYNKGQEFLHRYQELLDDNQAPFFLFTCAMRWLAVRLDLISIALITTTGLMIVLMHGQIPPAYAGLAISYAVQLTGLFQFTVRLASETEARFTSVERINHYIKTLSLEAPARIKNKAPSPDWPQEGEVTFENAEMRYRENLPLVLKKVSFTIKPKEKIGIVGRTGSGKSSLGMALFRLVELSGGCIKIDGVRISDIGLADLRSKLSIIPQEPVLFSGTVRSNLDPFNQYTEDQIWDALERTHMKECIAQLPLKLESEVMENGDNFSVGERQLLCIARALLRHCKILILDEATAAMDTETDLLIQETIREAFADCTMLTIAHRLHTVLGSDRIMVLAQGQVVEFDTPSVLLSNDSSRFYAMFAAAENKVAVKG
UniProt P52895, sequence (P52895 whole entry, looked up): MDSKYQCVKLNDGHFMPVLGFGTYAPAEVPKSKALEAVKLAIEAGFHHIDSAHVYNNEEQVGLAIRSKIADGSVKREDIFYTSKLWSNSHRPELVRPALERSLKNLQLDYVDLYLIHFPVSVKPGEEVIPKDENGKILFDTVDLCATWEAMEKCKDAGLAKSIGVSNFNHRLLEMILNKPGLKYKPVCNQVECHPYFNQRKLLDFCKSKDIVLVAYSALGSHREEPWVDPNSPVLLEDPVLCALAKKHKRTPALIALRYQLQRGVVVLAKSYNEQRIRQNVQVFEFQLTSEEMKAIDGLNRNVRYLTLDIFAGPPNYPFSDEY
UniProt Q9NXW9, sequence (Q9NXW9 whole entry, looked up): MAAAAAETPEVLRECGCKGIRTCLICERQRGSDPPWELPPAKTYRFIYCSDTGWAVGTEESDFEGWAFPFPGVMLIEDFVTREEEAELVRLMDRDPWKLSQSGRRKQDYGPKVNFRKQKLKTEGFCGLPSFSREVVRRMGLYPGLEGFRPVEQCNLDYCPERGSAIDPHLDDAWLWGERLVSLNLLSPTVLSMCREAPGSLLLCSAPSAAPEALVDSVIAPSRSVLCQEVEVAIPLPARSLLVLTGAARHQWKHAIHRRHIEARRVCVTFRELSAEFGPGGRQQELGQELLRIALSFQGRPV
UniProt Q9UNA0, sequence (Q9UNA0 whole entry, looked up): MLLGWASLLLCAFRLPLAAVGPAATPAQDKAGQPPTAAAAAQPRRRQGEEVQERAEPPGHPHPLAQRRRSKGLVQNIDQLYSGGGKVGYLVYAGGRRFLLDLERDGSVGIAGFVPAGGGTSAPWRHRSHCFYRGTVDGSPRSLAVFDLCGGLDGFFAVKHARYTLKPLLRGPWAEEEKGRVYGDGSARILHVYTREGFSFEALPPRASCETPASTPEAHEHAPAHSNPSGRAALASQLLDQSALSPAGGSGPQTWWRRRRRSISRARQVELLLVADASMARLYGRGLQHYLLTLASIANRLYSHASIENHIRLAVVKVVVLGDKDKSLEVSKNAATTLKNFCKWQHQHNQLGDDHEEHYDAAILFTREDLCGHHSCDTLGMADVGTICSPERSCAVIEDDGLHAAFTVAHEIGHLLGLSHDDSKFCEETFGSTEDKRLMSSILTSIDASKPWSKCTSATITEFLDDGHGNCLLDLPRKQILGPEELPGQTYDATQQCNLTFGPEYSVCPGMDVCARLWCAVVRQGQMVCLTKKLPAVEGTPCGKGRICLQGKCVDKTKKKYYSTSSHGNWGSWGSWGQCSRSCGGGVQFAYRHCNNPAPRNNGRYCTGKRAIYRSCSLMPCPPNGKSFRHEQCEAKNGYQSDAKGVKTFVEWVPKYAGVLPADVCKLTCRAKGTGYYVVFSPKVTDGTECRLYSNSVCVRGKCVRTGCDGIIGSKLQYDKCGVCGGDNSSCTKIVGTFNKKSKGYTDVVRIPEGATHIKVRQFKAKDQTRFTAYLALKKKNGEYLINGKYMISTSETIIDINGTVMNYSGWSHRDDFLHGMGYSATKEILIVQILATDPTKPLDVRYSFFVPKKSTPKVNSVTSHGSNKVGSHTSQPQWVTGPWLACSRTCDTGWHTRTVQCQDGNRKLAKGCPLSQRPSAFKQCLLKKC
UniProt Q9ULX6, sequence (Q9ULX6 whole entry, looked up): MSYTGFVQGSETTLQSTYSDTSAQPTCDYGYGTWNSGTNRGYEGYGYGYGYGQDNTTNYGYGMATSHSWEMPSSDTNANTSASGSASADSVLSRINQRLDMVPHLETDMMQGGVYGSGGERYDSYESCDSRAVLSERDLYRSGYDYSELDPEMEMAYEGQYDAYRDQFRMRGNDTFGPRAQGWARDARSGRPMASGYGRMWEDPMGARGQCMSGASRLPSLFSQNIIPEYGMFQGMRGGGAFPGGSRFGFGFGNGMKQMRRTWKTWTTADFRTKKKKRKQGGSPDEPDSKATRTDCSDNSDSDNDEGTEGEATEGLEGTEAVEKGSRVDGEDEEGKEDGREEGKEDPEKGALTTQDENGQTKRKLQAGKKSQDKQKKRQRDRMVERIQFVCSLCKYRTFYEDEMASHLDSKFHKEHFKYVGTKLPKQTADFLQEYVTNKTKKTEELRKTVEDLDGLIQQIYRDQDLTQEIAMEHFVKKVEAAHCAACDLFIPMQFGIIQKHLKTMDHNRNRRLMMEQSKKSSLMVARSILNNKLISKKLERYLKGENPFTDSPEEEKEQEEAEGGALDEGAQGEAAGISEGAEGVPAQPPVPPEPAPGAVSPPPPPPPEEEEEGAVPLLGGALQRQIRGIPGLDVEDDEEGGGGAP
UniProt P14621, sequence (P14621 whole entry, looked up): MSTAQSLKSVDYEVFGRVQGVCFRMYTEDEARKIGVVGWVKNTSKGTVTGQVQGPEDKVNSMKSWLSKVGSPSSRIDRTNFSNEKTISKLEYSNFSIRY

Target	log2 fold change [1]	log2 fold change [2]	log2 fold change [3]	log2 fold change [4]	log2 fold change [5]	log2 fold change [6]	log2 fold change [7]	log2 fold change [8]	log2 fold change [9]	log2 fold change [10]	log2 fold change [11]	log2 fold change [12]	log2 fold change [13]	log2 fold change [14]	log2 fold change [15]	log2 fold change [16]	log2 fold change [17]	log2 fold change [18]	log2 fold change [19]	log2 fold change [20]
ARAF (UniProt P10398)	0.036	-0.08	0.019	-0.039	-0.105	0.307 (active)	0.093	-0.048	0.007	0.019	-0.019	0.011	-0.041	-0.045	-0.025	-0.077	-0.007	0.006	-0.047	-0.031
ACACA isoform 4 (UniProt Q13085)	0.016	-0.115	-0.011	-0.008	-0.02	0.032	-0.16	0.014	0	-0.004	-0.019	0	-0.081	-0.001	0.032	-0.068	0.033	0.045	-0.056	0.061
AKR1C2 (UniProt P52895)	-0.06	0.061	-0.021	-0.05	-0.151	-0.012	0.018	0.002	0.004	-0.082	-0.012	-0.022	-0.059	-0.201	0.049	0.276 (active)	0.014	-0.011	0.108	0.18
ACSL4 (UniProt O60488)	0.023	-0.06	0.047	0.054	-0.034	0.003	0.073	-0.017	0.019	0.014	0.008	0.028	-0.042	-0.016	0.026	-0.065	0.002	0.025	-0.093	-0.003
ACACB (UniProt O00763)	-0.04	-0.153	0.007	0.019	-0.043	0.127	-0.156	0.016	0.006	0.006	-0.032	-0.029	-0.103	-0.113	0.032	0.021	0.072	0.054	-0.113	0.165
AFF1 isoform 2 (UniProt P51825)	-0.157	0.052	0.076	0.083	0.004	-0.001	-0.033	-0.043	0.157	-0.323	-0.055	-0.063	0.005	-0.396 (active)	0.067	0.341	0.066	0.064	-0.04	0.696 (active)
ALKBH4 (UniProt Q9NXW9)	0.029	-0.093	-0.003	0.166	0.026	0.053	-0.02	0.019	-0.03	0.044	-0.02	0.003	0.04	-0.055	0.035	-0.019	0.047	-0.018	-0.108	-0.028
ANKRD52 (UniProt Q8NB46)	-0.002	-0.132	-0.003	0.076	0.014	0.047	0.11	0.005	0	0.039	-0.133	-0.036	-0.11	-0.004	0.01	0.012	0	0.001	-0.071	0.034
ALDH1A1 (UniProt P00352)	0.06	-0.004	0.004	-0.007	-0.037	-0.009	-0.043	0.01	-0.001	-0.017	0.002	-0.068	0.004	0.05	-0.023	-0.111	-0.006	-0.015	0.061	-0.164
AKT1 (UniProt P31749)	-0.002	-0.018	0.036	0.038	-0.05	0.084	0.093	0.019	0.003	-0.05	0.054	0.002	-0.049	-0.034	-0.008	-0.048	0	0.031	-0.044	0.033
ADAMTS5 (UniProt Q9UNA0)	-0.33	0.149	0.105	-0.052	0.278	-0.134	-0.012	0.073	0.109	-0.093	-0.102	-0.015	-0.139	-0.843 (active)	-0.004	0.332	0.011	0.04	-0.211	0.33
AKAP8L (UniProt Q9ULX6)	-0.003	-0.183	0.008	0.003	-0.109	0.059	-0.032	0.043	0.011	0.009	0.017	-0.018	0.053	-0.05	0.038	0.033	0	-0.153	0.016	0.011
ACAT1, A0A5F9ZHJ0	-0.023	0.081	–	–	–	–	–	-0.035	–	-0.056	–	–	–	-0.151	–	-0.075	–	–	–	0.208
ACYP2 (UniProt P14621)	0.084	-0.021	0.007	0.329 (active)	–	–	–	-0.096	-0.009	-0.02	-0.049	-0.065	0.082	0.217	–	-0.076	–	-0.024	-0.002	-0.105
ABCA3 (UniProt Q99758)	0.109	0.188	-0.017	-0.037	0.317	-0.12	0.025	–	-0.09	–	0.025	-0.028	-0.469 (active)	-0.156	0.061	0.113	-0.16	0.203	-0.006	-0.075
ACLY isoform 2 (UniProt P53396)	-0.147	0.017	–	0.007	–	0.072	0.009	-0.089	0.071	-0.407	0.012	-0.03	0.078	-0.423 (active)	–	0.323	0.055	-0.119	0.004	0.277
ABCC5 (UniProt O15440)	-0.12	0.121	-0.002	0.125	0.008	0.165	-0.032	–	-0.012	–	0.013	0.13	0.014	-0.038	-0.045	0.043	-0.016	0.081	-0.117	0.045
